The full ranking holds about 16,000 sequences; the median of “e-score” is about -0.044, and the highest 2% start at about 0.38. Many of the other results were omitted from the sample, so the highest values are more common in it than they were.
Molecular target: T1, GST-NbGlk1(82-244) (Nicotiana benthamiana)
T1 chain: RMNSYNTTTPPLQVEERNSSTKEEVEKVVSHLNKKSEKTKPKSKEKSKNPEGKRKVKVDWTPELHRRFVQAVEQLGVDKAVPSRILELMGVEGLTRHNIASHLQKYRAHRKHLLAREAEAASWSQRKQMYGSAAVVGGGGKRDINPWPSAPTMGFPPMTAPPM
Assay: protein-binding microarray; NbGlk1 is a Golden2-like transcription factor of Nicotiana benthamiana; high values mean tight binding
Conditions: protein: recombinant; tags: GST (pTH6838); dsDNA, one strand shown

Point of comparison: AACAGAAT, binding signal 0.301 ± 0.106 E-score. Against it:
- ACGCGTAT — within error, 0.211 ± 0.0436 E-score
- ATTTCAAG — within error, 0.23 ± 0.00665 E-score
- ATAACGTA — within error, 0.205 ± 0.0524 E-score
- AGGATACG — within error, 0.357 ± 0.0118 E-score
- ATAGCAAT — within error, 0.321 ± 0.015 E-score
- ATCCTATA — within error, 0.326 ± 0.0829 E-score
- ATCTGCAA — within error, 0.317 ± 0.0136 E-score
- ATCGCAGA — within error, 0.23 ± 0.0112 E-score
- ATCTCCGG — within error, 0.318 ± 0.0623 E-score
- ATCTTAGA — within error, 0.243 ± 0.155 E-score
- ATTCCTAA — within error, 0.236 ± 0.0111 E-score
- CAATCCGG — within error, 0.328 ± 0.0049 E-score
- AAATCCGG — higher, 0.441 ± 0.0267 E-score
- AAATCCGA — higher, 0.427 ± 0.0109 E-score
- AAATCAGA — within error, 0.315 ± 0.029 E-score
- AAATCCGT — within error, 0.401 ± 0.0483 E-score
- AATCCCGC — within error, 0.335 ± 0.0716 E-score
- AGATCCGG — within error, 0.291 ± 0.0113 E-score
- AATCCCGT — within error, 0.366 ± 0.0273 E-score
- CAATCCGC — within error, 0.305 ± 0.107 E-score
- CAATCCGA — within error, 0.35 ± 0.00607 E-score
- AAATCCGC — higher, 0.432 ± 0.0197 E-score
- AAATCCCT — within error, 0.354 ± 0.00608 E-score
- ACGGTATC — within error, 0.297 ± 0.0236 E-score
- ATATAGAA — within error, 0.254 ± 0.0436 E-score
- ATTTAGAA — within error, 0.279 ± 0.0333 E-score
- ATTCCTTA — within error, 0.228 ± 0.0221 E-score
- AATCGCGC — within error, 0.311 ± 0.0585 E-score
- AATCTCGT — within error, 0.436 ± 0.0316 E-score
- AATCACGG — within error, 0.256 ± 0.0042 E-score
- AATCACGA — within error, 0.339 ± 0.0266 E-score
- ATTCTCGA — within error, 0.308 ± 0.0153 E-score
- AATCGCGT — within error, 0.352 ± 0.0711 E-score
- ATTCTCGC — within error, 0.232 ± 0.00302 E-score
- AATCTCGC — within error, 0.411 ± 0.0281 E-score
- AATCTCGG — higher, 0.429 ± 0.00874 E-score
- AATCTCGA — higher, 0.436 ± 0.00491 E-score
- ATTCTCGG — within error, 0.229 ± 0.0773 E-score
- AATCACGT — within error, 0.304 ± 0.0574 E-score
- AAATAAAT — within error, 0.24 ± 0.102 E-score
- ATCTCGAA — within error, 0.367 ± 0.06 E-score
- ATAGCGTA — within error, 0.266 ± 0.0123 E-score
- AATACGAT — within error, 0.294 ± 0.0273 E-score
- AATACGTG — within error, 0.216 ± 0.0545 E-score
- ATAAGATA — the same, 0.301 ± 0.0184 E-score
- ATTCGGGA — within error, 0.286 ± 0.0532 E-score
- ATACAGAA — within error, 0.221 ± 0.0562 E-score
- ACAAGGAT — within error, 0.227 ± 0.00244 E-score
- ATTCTCTG — within error, 0.358 ± 0.0226 E-score
- AAATTCTG — within error, 0.235 ± 0.065 E-score
- ATTCTCTA — within error, 0.306 ± 0.094 E-score
- AAATTCTA — within error, 0.245 ± 0.0867 E-score
- ATATTCTG — within error, 0.342 ± 0.04 E-score
- ATATTCTA — within error, 0.25 ± 0.0067 E-score
- AGATTCTA — higher, 0.4515 ± 0.00133 E-score
- ATATTCTC — within error, 0.402 ± 0.0347 E-score
- AGATTCTG — higher, 0.4694 ± 0.00442 E-score
- AGATTCAC — within error, 0.289 ± 0.0335 E-score
- AAATTCTC — within error, 0.283 ± 0.0053 E-score
- AGATTCTC — higher, 0.4901 ± 0.00333 E-score
- AATCAATT — within error, 0.213 ± 0.116 E-score
- ATAATTTC — within error, 0.227 ± 0.0306 E-score
- AGTCAGAT — within error, 0.208 ± 0.0487 E-score
- AGTTGGAT — within error, 0.269 ± 0.0791 E-score
- AATCACGC — within error, 0.256 E-score
- ATAAGGAT — within error, 0.22 ± 0.0746 E-score
- ATCGGTAA — within error, 0.201 ± 0.0464 E-score
- ATATTCCG — within error, 0.36 ± 0.00732 E-score
- ATATTCCC — within error, 0.393 ± 0.0225 E-score
- ATATTCCA — within error, 0.326 ± 0.0114 E-score
- AAATCAGC — within error, 0.363 ± 0.0041 E-score
- CAATCGGA — within error, 0.227 ± 0.013 E-score
- ATATTGAA — within error, 0.203 ± 0.00588 E-score
- AATGATAT — within error, 0.224 ± 0.0384 E-score
- AATCTAAA — within error, 0.403 ± 0.0351 E-score
- AATCTAAC — within error, 0.413 ± 0.0271 E-score
- AATTTAAA — within error, 0.226 ± 0.0725 E-score
- AATCGAAG — within error, 0.285 ± 0.0157 E-score
- ATTCTAAA — within error, 0.221 ± 0.0153 E-score
- ATCCTAAT — within error, 0.248 ± 0.0062 E-score
- AATCAAAC — within error, 0.25 ± 0.0482 E-score
- AATCTAAG — within error, 0.402 ± 0.0258 E-score
- AATCGAAC — within error, 0.213 ± 0.0388 E-score
- AATCAAAG — within error, 0.221 ± 0.0254 E-score
- AATCTAAT — within error, 0.412 ± 0.0116 E-score
- AATCAAAT — within error, 0.297 ± 0.0152 E-score
- ATCGCACA — within error, 0.256 ± 0.0485 E-score
- ATCTCATG — within error, 0.3181 ± 0.000641 E-score
- ATTTCCGC — within error, 0.333 ± 0.0224 E-score
- ATCTTATA — within error, 0.342 ± 0.00345 E-score
- ATCTTATC — within error, 0.288 ± 0.0568 E-score
- ATCTGGAG — within error, 0.225 ± 0.0674 E-score
- ATTCGAAT — within error, 0.221 ± 0.203 E-score
- AATCCACC — within error, 0.382 ± 0.0151 E-score
- AATCCTCA — within error, 0.376 ± 0.0245 E-score
- AATCCACT — within error, 0.364 ± 0.0439 E-score
- ATTCCACC — within error, 0.235 ± 0.0237 E-score
- AATCCACG — within error, 0.406 ± 0.0241 E-score
- ATCCCACA — within error, 0.234 ± 0.0752 E-score
- AATCCACA — higher, 0.419 ± 0.00571 E-score
- AATCCTCC — within error, 0.375 ± 0.00794 E-score
- ATTCCACG — within error, 0.222 ± 0.06 E-score
- AATTTTAG — within error, 0.222 ± 0.0121 E-score
- ATCTGCAT — within error, 0.31 ± 0.0522 E-score
- AAATCGAC — within error, 0.341 ± 0.00515 E-score
- AATCCAGG — higher, 0.415 ± 0.00511 E-score
- AATCCAGT — within error, 0.398 ± 0.00993 E-score
- AATCCCGG — within error, 0.326 ± 0.0261 E-score
- AATCCCAG — within error, 0.342 ± 0.0163 E-score
- AATCCAGC — within error, 0.364 ± 0.00724 E-score
